According to PubChem BioAssay (NCI):
Where “and” joins values, the source holds several entries; their conditions need not be identical. Identical values can stand only once. About 83,000 compounds went through this panel and 20% of them were active in at least one assay; those are over-represented in the sample as a whole.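 Results are percent growth after 48 hours of single-concentration exposure. 100 means growth as in untreated cells, lower positive values show inhibition; negative values down to -100 show cell death.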 Calls of active or inactive are those of the source. The calls were made as follows: active = growth percent below 10; inactive = the rest.

Legend:
Assay in all cases: NCI-60 one-dose screen, 48 h (100 = growth as untreated, 0 = no growth, -100 = all killed)
Conditions in all cases: 10 µM unless noted
NCI-H226 lung = test system: NCI-H226 lung
NCI-H322M lung = test system: NCI-H322M lung
HOP-62 NSCLC = test system: HOP-62 NSCLC
NCI-H460 lung = test system: NCI-H460 lung
HOP-92 NSCLC = test system: HOP-92 NSCLC
NCI-H522 lung = test system: NCI-H522 lung
A549/ATCC NSCLC = test system: A549/ATCC NSCLC
786-0 renal = test system: 786-0 renal
COLO 205 colon = test system: COLO 205 colon
DU-145 prostate = test system: DU-145 prostate
MALME-3M melanoma = test system: MALME-3M melanoma
MDA-MB-231 breast = test system: MDA-MB-231 breast
RXF 393 renal = test system: RXF 393 renal
SF-268 CNS = test system: SF-268 CNS
SF-295 CNS = test system: SF-295 CNS
SF-539 CNS = test system: SF-539 CNS
UACC-257 melanoma = test system: UACC-257 melanoma
M14 melanoma = test system: M14 melanoma
NCI-H23 lung = test system: NCI-H23 lung
K-562 leukemia = test system: K-562 leukemia

| Compound | growth (NCI-H226 lung) | growth (NCI-H322M lung) | growth (HOP-62 NSCLC) | growth (NCI-H460 lung) | growth (HOP-92 NSCLC) | growth (NCI-H522 lung) | growth (A549/ATCC NSCLC) | growth (786-0 renal) | growth (COLO 205 colon) | growth (DU-145 prostate) | growth (MALME-3M melanoma) | growth (MDA-MB-231 breast) | growth (RXF 393 renal) | growth (SF-268 CNS) | growth (SF-295 CNS) | growth (SF-539 CNS) | growth (UACC-257 melanoma) | growth (M14 melanoma) | growth (NCI-H23 lung) | growth (K-562 leukemia) |
| --- | --- | --- | --- | --- | --- | --- | --- | --- | --- | --- | --- | --- | --- | --- | --- | --- | --- | --- | --- | --- |
| CCC(=O)C(CC)c1cccc(OC)c1 (centres undefined) | 102% (inactive) | 101% (inactive) | 122% (inactive) | 107% (inactive) | 97.3% (inactive) | 102% (inactive) | 106% (inactive) | 103% (inactive) | 117% (inactive) | 114% (inactive) | 101% (inactive) | 111% (inactive) | 107% (inactive) | 120% (inactive) | 100% (inactive) | 115% (inactive) | 100% (inactive) | 101% (inactive) | – | – |
| CNc1cc(-c2cccc(OC(F)(F)F)c2)nc2ccc(N3CCCC3)cc12 | 94.6% (inactive) and 68.5% (inactive) and -35.2% (active) | – | 74.6% (inactive) and 45.7% (inactive) and 33.4% (inactive) | -68% (active) and -62.5% (active) and -65.4% (active) | -31.9% (active) and 13% (inactive) and 28.5% (inactive) | – | – | -86% (active) and -95.3% (active) and -67.6% (active) | -25.6% (active) and -81.7% (active) and -75.7% (active) | -43.5% (active) and 6.55% (active) and 12.9% (inactive) | -74.2% (active) and -88.1% (active) and -75.4% (active) | -47.4% (active) and -63.4% (active) and -2.52% (active) | -64.4% (active) and -78.3% (active) and -67.5% (active) | 78.9% (inactive) and 61.6% (inactive) and 55.9% (inactive) | 82.8% (inactive) and -66.4% (active) and -74.5% (active) | -76.6% (active) and -78.4% (active) and -68.4% (active) | 82% (inactive) and -59.4% (active) and -57.4% (active) | -87% (active) and -86.6% (active) and -76.4% (active) | 66.5% (inactive) and 6.85% (active) and 8.59% (active) | -42.3% (active) and -31.2% (active) and -12.4% (active) |
| OCc1ccccn1 | 102% (inactive) | 105% (inactive) | 115% (inactive) | 105% (inactive) | 108% (inactive) | 94.9% (inactive) | 102% (inactive) | 104% (inactive) | 127% (inactive) | 100% (inactive) | 115% (inactive) | 114% (inactive) | 111% (inactive) | 107% (inactive) | 94.7% (inactive) | 104% (inactive) | 104% (inactive) | 108% (inactive) | – | – |
| COC(=O)c1nc(N)nc(C(=O)OC)c1C(=O)c1ccc(OC)cc1 | 101% (inactive) and 74.8% (inactive) | – | 115% (inactive) and 62.3% (inactive) | 121% (inactive) and 55% (inactive) | 106% (inactive) and 63.4% (inactive) | – | 102% (inactive) and 53.6% (inactive) | 124% (inactive) and 72.4% (inactive) | 109% (inactive) and 75.8% (inactive) | 97.2% (inactive) and 48.2% (inactive) | 100% (inactive) and 50.4% (inactive) | 107% (inactive) and 53.8% (inactive) | 103% (inactive) and 9.98% (active) | 97.9% (inactive) and 92.8% (inactive) | 108% (inactive) and 102% (inactive) | 97.4% (inactive) and 59.8% (inactive) | 100% (inactive) and 86.7% (inactive) | 108% (inactive) and 48.5% (inactive) | 98.5% (inactive) and 58% (inactive) | 102% (inactive) and 52% (inactive) |
| NC(=S)NS(=O)(=O)c1ccc(N)cc1 | 96% (inactive) | – | 96.7% (inactive) | 109% (inactive) | 103% (inactive) | 102% (inactive) | 101% (inactive) | 105% (inactive) | 108% (inactive) | 125% (inactive) | 96.6% (inactive) | 117% (inactive) | 101% (inactive) | 107% (inactive) | 94.7% (inactive) | 98.7% (inactive) | 101% (inactive) | 106% (inactive) | – | 103% (inactive) |
| COc1ccc2c(=O)cc(-c3ccccc3)[nH]c2c1 | 57.3% (inactive) and 23.8% (inactive) | – | 30.1% (inactive) and 21.2% (inactive) | 6.58% (active) and 4.24% (active) | – | -20% (active) and -68.2% (active) | 22.6% (inactive) and 13.9% (inactive) | 35.3% (inactive) and -14.1% (active) | -19.6% (active) and -7.06% (active) | 15% (inactive) and 19.1% (inactive) | 40.7% (inactive) and 47.9% (inactive) | 29.9% (inactive) and 29.1% (inactive) | 7.41% (active) | 45.3% (inactive) and 43.1% (inactive) | -8.08% (active) and 2.52% (active) | -5.99% (active) and -23.9% (active) | 65.2% (inactive) and 30.5% (inactive) | 4.76% (active) and 0.39% (active) | 34.4% (inactive) and 16.5% (inactive) | 9.54% (active) and -12.9% (active) |
| CCOC(=O)Nc1ccc2c(c1)/C(=N\NC(N)=S)c1ccccc1-2 | 76% (inactive) and 81.1% (inactive) | – | 74.7% (inactive) and 77.6% (inactive) | 52% (inactive) and 58.4% (inactive) | – | 76.9% (inactive) | 60% (inactive) and 57.6% (inactive) | 28% (inactive) and 53.7% (inactive) | 63.3% (inactive) and 88.3% (inactive) | 64.1% (inactive) and 84.3% (inactive) | 89.4% (inactive) | 32.7% (inactive) and 47.6% (inactive) | 8.9% (active) and 12.6% (inactive) | 78.6% (inactive) and 85.7% (inactive) | 3.9% (active) and 30% (inactive) | 13.8% (inactive) and 31% (inactive) | 41.9% (inactive) and 91.3% (inactive) | 42% (inactive) and 61.6% (inactive) | 44.3% (inactive) and 62.6% (inactive) | 33.9% (inactive) |
| CC(=O)C(/C=N/C(N)=O)=C(/C)O | 111% (inactive) | 113% (inactive) | – | 116% (inactive) | 119% (inactive) | 99.6% (inactive) | 99.6% (inactive) | 104% (inactive) | 120% (inactive) | 118% (inactive) | 106% (inactive) | 96.5% (inactive) | 114% (inactive) | 109% (inactive) | 101% (inactive) | 103% (inactive) | 97.3% (inactive) | 108% (inactive) | – | – |
| Cc1nnc(NC/C=C/c2ccccc2)s1 | 106% (inactive) and 102% (inactive) | – | 88.7% (inactive) and 111% (inactive) | 105% (inactive) and 108% (inactive) | 91.3% (inactive) and 91.5% (inactive) | 112% (inactive) | 101% (inactive) | 100% (inactive) and 102% (inactive) | 110% (inactive) and 113% (inactive) | 104% (inactive) and 106% (inactive) | 99.6% (inactive) | 105% (inactive) and 120% (inactive) | 102% (inactive) | 102% (inactive) and 97.3% (inactive) | 99.7% (inactive) | 109% (inactive) and 101% (inactive) | 96.9% (inactive) | 101% (inactive) and 104% (inactive) | 98.5% (inactive) and 2.04% (active) | 87.9% (inactive) and 94.2% (inactive) |
| C[N+](C)(C)CN1C(=O)c2ccccc2C1=O | 112% (inactive) | – | 96% (inactive) | 105% (inactive) | – | 90.9% (inactive) | 99.8% (inactive) | 104% (inactive) | 104% (inactive) | 113% (inactive) | – | 114% (inactive) | 105% (inactive) | 110% (inactive) | – | 99.5% (inactive) | 97.8% (inactive) | 103% (inactive) | 105% (inactive) | 92% (inactive) |
| N#CCCOc1ccccc1 | 110% (inactive) | – | 95.3% (inactive) | 105% (inactive) | 84.6% (inactive) | 87.7% (inactive) | – | 98.2% (inactive) | 106% (inactive) | 117% (inactive) | 95.1% (inactive) | 108% (inactive) | 114% (inactive) | 102% (inactive) | 101% (inactive) | 96.2% (inactive) | 92.6% (inactive) | 97.9% (inactive) | – | 89.6% (inactive) |
